Pf growth 96h: Primary qHTS for delayed death inhibitors of the malarial parasite plastid, 96 hour incubation; P. falciparum luciferase reporter growth, 96 h; Potency, µM (highest dose often 28.7 µM), for the others: top-dose activity change, negative = inhibition, hits mostly inhibitors; 320,000 tested, 6.9% active; further: on the % scale 0 is the no-effect control and ±100 the full control effect
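Two-generation exposure (96 h) targets delayed-death phenotype. Reporter parasites carrying integrated firefly luciferase, in red cells at 2% hematocrit and 0.05% parasitemia final, kept at 37 C, 5% CO2; luminescence loss indicates inhibition.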
HCV inh: qHTS Assay for Inhibitors of Hepatitis C Virus (HCV); Huh7.5.1 HCVcc-Cre infection, luciferase reporter, 44 h; Potency, µM (highest dose often 41.8 µM), for the others: top-dose activity change, negative = inhibition, hits mostly inhibitors; 340,000 tested, 3.4% active; further: on the % scale 0 is the no-effect control and ±100 the full control effect
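Antiviral activity was scored by luciferase reporter output from cells infected with HCVcc-Cre (~0.5 moi) in presence of compound, 44 h infection period, cells seeded 1,000/well 4 h prior.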
NS1 function inh: qHTS Assay for Inhibitors of Influenza NS1 Protein Function; Potency, µM (highest dose often 46.1 µM), for inactives: at the top dose activity, positive = more growth; 270,000 tested, 0.4% active; calls by dose curve; further: actives are rising curves; nearly all actives have a fitted effect of over 50% in size
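Growth recovery, yeast-based: influenza A NS1 expressed in S. cerevisiae causes slow growth, and suppressors are detected by OD600. The parent strain without NS1 is used as positive control.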
AMA1-RON2 inh: qHTS for Inhibitors of AMA1-RON; Towards Development of Antimalarial Drug Lead: Primary Screen; AlphaScreen AMA1-biotinylated RON2 peptide binding; Potency, µM (doses to about 58.2 µM), for the others: at the highest dose activity change, negative = inhibition, most hits filed as inhibitors; 360,000 tested, 0.2% active; Plasmodium falciparum AMA1 (3D7) - RON2 peptide interaction;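 further: 0% = vehicle wells and -100% = peptide control; nearly all actives have a fitted effect of over 45% in size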
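AMA1 (3D7) with his tag at 25 nM final met compounds first, then biotinylated RON2 peptide at 25 nM; detection used donor plus acceptor beads, 10 µg/mL apiece, read by AlphaScreen after 30 min at room temperature.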
SARS PLpro yeast: qHTS of Yeast-based Assay for SARS-CoV PLP. S. cerevisiae expressing SARS-CoV PLpro, growth rescue. 330,000 tested, 0.19% active. Potency, µM (top dose mostly 32.9 µM), for the others: at the highest dose activity, positive = growth rescue, usual class: activators; calls by dose curve; further: 0% is about no effect; nearly all actives have a fitted effect of over 55% in size
Pf growth 48h: Primary qHTS for delayed death inhibitors of the malarial parasite plastid, 48 hour incubation; P. falciparum luciferase growth in erythrocytes, 48 h; 310,000 tested, 5.9% active; AID 504832, 2011; Potency, µM (series often up to 28.7 µM), for the others: at the top dose activity change, negative = inhibition, usual class: inhibitors; further: on the % scale 0 is the no-effect control and ±100 the full control effect
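Erythrocytes infected with P. falciparum carrying an integrated firefly luciferase reporter (2% hematocrit, 0.1% parasitemia final) were exposed to compounds in RPMI 1640 with 0.5% Albumax at 37 C, 5% CO2. Growth inhibition was scored as reduced luminescence.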
The depositor's hits bear a star; u = inconclusive; x = no result shown. Compounds with a hit are over-represented: about 12% of the library has one in this group of screens. Unless noted, the call rests on the fitted dose curve; in most records, active means well fitted curve in the direction sought with a large enough effect; inconclusive means small, poorly fitted or top-dose-only effect, or another doubt; inactive means no such curve, though single readings can be large; an effect the other way counts as inactive or inconclusive. Potency means the concentration at half of the fitted maximal effect.

SMILES	Pf growth 96h	HCV inh	NS1 function inh	AMA1-RON2 inh	SARS PLpro yeast	Pf growth 48h
O=C(c1cc(-c2ccccc2)nc2ccccc12)N1CCCc2ccccc21	u	0.7%	1.3%	u	-37.9%	2.94µM*
CNC(=S)NC12CC3CC(CC(C3)C1)C2	u	8.7%	-1.8%	-8.8%	-1.4%	u
CCOC(=O)/C(C#N)=C/c1c(N2CCN(c3ccc(OC)cc3)CC2)nc2c(C)cccn2c1=O	11.7µM*	u	9.4%	u	-2.4%	9.28µM*
CCOCc1cnc(C)nc1NCC(=O)c1c(C)[nH]c2ccc(OC)cc12	0.415µM*	13.1%	8.9%	6.3%	-1.8%	x
CCOc1cc(/C=C2\COc3ccccc3C2=O)ccc1OCC(=O)N(C)C	u	u	6.1%	3.2%	-9.8%	14.7µM*
CC(=O)Nc1cccc(OCCOc2cccc([N+](=O)[O-])c2)c1	x	-20.4%	x	-12.7%	x	x
CCN(/C(N)=N/c1nc(C)cc(C)n1)c1ccccc1	-4.2%	5.8%	3.4%	68.5%	2.7%	8.9%
CCOC(=O)C1CCCN(c2cc(=O)n(C3CCCCC3)c(=O)[nH]2)C1 (configuration not stated)	-16.7%	25.5%	x	2.8%	-4.8%	-2.3%
c1ccc(OCCOc2ccccc2-c2nnco2)cc1	5.22µM*	4.5%	-22.6%	11.2%	-0.2%	34.5%
CNC(=O)c1c(NC(=O)c2ccc(S(=O)(=O)N3CCCCC3)cc2)sc2c1CCN(C(C)C)C2	8.28µM*	-14.4%	9.9%	-9.1%	-3.0%	10.4µM*
CN(c1ccccc1)c1nc(N)c([N+](=O)[O-])c(NCCO)n1	-6.0%	-28.2%	-1.0%	-0.4%	-0.7%	u
CC[C@]1(c2ccccc2OC)ON(c2ccccc2C(F)(F)F)C1=O	0.415µM*	u	x	35.7%	0.3%	0.522µM*
COc1ccc(C(=O)N/N=C\c2ccc(OC)c(COc3ccccc3Br)c2)c(OC)c1	-19.9%	17.8µM*	u	44.6%	-2.7%	-6.0%
CCN(CC)c1ccc(/C=N\N2CCN(Cc3ccc(C)cc3)CC2)cc1	23.3%	-16.6%	4.7%	8.91µM*	-0.9%	13.5%
O=C(Nc1cc(Cl)ccc1N1CCOCC1)c1ccc(=O)[nH]c1	x	-6.1%	x	-22.6%	2.9%	x
CCNc1nc(N)nc(Oc2ccc(C(=O)OC)cc2)n1	0.262µM*	u	-5.3%	7.0%	1.0%	152.8%
CCc1nc(N)nc(N)c1-c1ccc(N(C)Cc2ccccc2)c([N+](=O)[O-])c1	x	u	x	-0.9%	x	x
CCOC(=O)c1c(C)[nH]c2ccc(O)cc12	u	-16.9%	-2.3%	-9.0%	0.4%	x
O=C(c1ccccc1)c1c2c(cc3sc4ccccc4[n+]13)-c1cccc3cccc-2c13	0.465µM*	u	-56.1%	-15.8%	-59.1%	0.928µM*
COc1cccc(C=O)c1OCCN1C(=O)c2ccccc2C1=O	u	-4.8%	1.2%	-4.1%	-13.1%	41.1%
COc1ccc(C)cc1S(=O)(=O)N1CCN(C(=O)c2ncoc2-c2ccc(C)cc2)CC1	14.4%	-10.5%	11.0%	4.6%	0.2%	0.6%
Cc1ccc(CNC(=O)CCSCc2ccccc2C)cc1	-0.1%	7.7%	-5.1%	-8.4%	-0.5%	u
Cc1c(/C(O)=C2\C(=O)C(=O)N(CCN(C)C)C2c2cccs2)cnn1-c1ccccc1 (configuration not stated)	13.1µM*	8.6%	-2.8%	5.0%	0.6%	7.5%
Cc1cccc(Cn2c(CN3CCN(Cc4ccccc4)CC3)nc3c2c(=O)[nH]c(=O)n3C)c1	1.85µM*	10µM*	-3.9%	-3.9%	-2.3%	6.57µM*
O=C(NNc1c(Cl)cc(Cl)cc1Cl)C1CCC1	-29.4%	0.7%	1.3%	14.4%	-11.4%	-1.5%
SMILES	Pf growth 96h	HCV inh	NS1 function inh	AMA1-RON2 inh	SARS PLpro yeast	Pf growth 48h
CC(C)N(C(=O)c1nn(C)c2c1CSc1ccccc1-2)C1CCCCC1	2.08µM*	u	14.7%	13.6%	-4.7%	-23.5%
CCOc1cc(C)c(Cl)cc1S(=O)(=O)N1CCCC1	0.928µM*	-19.7%	-8.4%	-1.9%	-4.6%	-16.0%
Cn1c(SCC(=O)Nc2ccccc2)nnc1-c1ccc2nonc2c1	12.7%	-6.2%	-3.0%	8.9%	-0.6%	12.8%
CCOC(=O)CC1C(=O)NCCN1Cc1ccc(OC)c(OC)c1 (configuration not stated)	10.4µM*	16.8%	-0.8%	0.9%	0.4%	0.4%
CCn1c(=O)c2c(O)cc(=O)oc2c2ccccc21	-2.1%	4.6%	-50.4%	-9.4%	-7.7%	4.7%
CCN(CC)CCC(C)OC(=O)c1ccc(O)cc1O (configuration not stated)	4.4%	15.2%	0.8%	-1.3%	21.7%	-21.8%
CN(C)CCN(Cc1ccc(Cl)cc1)c1ccccn1	u	u	-0.3%	-5.7%	-4.0%	u
CC(NC(=O)CCNS(=O)(=O)c1cccc2nsnc12)c1ccccc1 (configuration not stated)	2.94µM*	5.9%	-3.1%	4.9%	1.9%	6.5%
O=C(Nc1ccncc1)c1ccc(Cl)cc1	u	3.1%	-3.6%	-4.1%	-1.7%	u
COc1cccc(-c2ccc(NC(=O)C3CCCN(Cc4nccn4C)C3)cc2)c1 (configuration not stated)	13.1µM*	u	-13.1%	33.9%	-2.5%	u
CCC1=C(OC(=O)N(CC)CC)N2C(=O)OC(=NCCc3c[nH]c4ccccc34)[C@]2(Cc2ccccc2)[C@H]2C1=CC[C@H]1C(=O)N(CC(=O)OC)C(=O)[C@H]12	13.1µM*	u	-5.5%	-24.0%	0.2%	5.22µM*
COc1cccc(NC(=O)c2ccc3c(c2)N(C)CCS3)c1	7.38µM*	10µM*	-1.0%	-2.1%	-14.3%	9.4%
COc1ccc(Cl)cc1NC(=O)NNC(=O)C(=O)Nc1ccc(F)cc1	x	x	x	61.8%	x	x
O=C(COC(=O)CNC(=O)c1ccccc1)Nc1ccc(Cl)cn1	x	-13.4%	x	7.3%	1.5%	x
CC1(C)CCCN(C(=O)c2ccc3c(c2NCCO)C(=O)c2ccccc2C3=O)C1	u	u	-11.7%	u	-4.7%	13.1µM*
Cc1oc2c(CN3CCOCC3)c(O)ccc2c(=O)c1-c1ccc(Cl)cc1	9.28µM*	8.7%	-8.2%	-12.4%	0.5%	u

Screening data as filed in PubChem.
